Records with an inconclusive call do not appear. Where a call stands in place of a potency, no number is given. Active and inactive are the calls of the source. Calls follow the shape of the dose curve; as a rule, active = well fitted curve in the direction sought with a large enough effect; inconclusive = small, poorly fitted or top-dose-only effect, or another doubt; inactive = no such curve, though single readings can be large; an effect the other way counts as inactive or inconclusive.
What was measured:
[1] = Quantitative High-Throughput drug screen in 47 multiple myeloma cell lines against the NCATS MIPE library collection: EJM_DSMZ cell viability assay (AID 1918926; also: nearly all actives have a fitted effect of over 30% in size; also: potency is read from the fitted curve at half-maximal effect)
Summary of the method: (§1)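 Relative luminescence from CellTiter-Glo served as the viability signal, referenced to DMSO-treated (100%) and cell-free medium (0%) controls. Treatment lasted 48 hours at 37C with 500 cells per well.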

[2] = Quantitative High-Throughput drug screen in 47 multiple myeloma cell lines against the NCATS MIPE library collection: AMO1_DSMZ cell viability assay (AID 1918927; also: nearly all actives have a fitted effect of over 30% in size; also: potency is read from the fitted curve at half-maximal effect)
Summary of the method: as §1

[3] = Quantitative High-Throughput drug screen in 47 multiple myeloma cell lines against the NCATS MIPE library collection: ARP1_JJKsccF8 cell viability assay (AID 1918928; also: nearly all actives have a fitted effect of over 40% in size)
Summary of the method: (§2)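 CellTiter-Glo luminescence after 48 h exposure gives viability, scaled between DMSO-only (100%) and media-only (0%) controls. Library compounds are pinned onto 500 myeloma cells per well, incubated at 37C with 5% CO2.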

[4] = Quantitative High-Throughput drug screen in 47 multiple myeloma cell lines against the NCATS MIPE library collection: Karpas620_DSMZ cell viability assay (AID 1918959); also: nearly all actives have a fitted effect of over 30% in size; also: potency is read from the fitted curve at half-maximal effect
Summary of the method: (§3)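 Approved and investigational drugs from MIPE 4.0 were added by pin tool to 500 cells per well. After 48 hours at 37C, ATP-based CellTiter-Glo luminescence indicated remaining viability.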

[5] = Quantitative High-Throughput drug screen in 47 multiple myeloma cell lines against the NCATS MIPE library collection: KMM1_JCRB cell viability assay (AID 1918960); also: nearly all actives have a fitted effect of over 30% in size; also: potency is read from the fitted curve at half-maximal effect
Summary of the method: as §2

[6] = Quantitative High-Throughput drug screen in 47 multiple myeloma cell lines against the NCATS MIPE library collection: ARD_JJKsccE7 cell viability assay (AID 1918929; also: potency is read from the fitted curve at half-maximal effect)
Summary of the method: as §1

[7] = Quantitative High-Throughput drug screen in 47 multiple myeloma cell lines against the NCATS MIPE library collection: JIM3_ECACC cell viability assay (AID 1918963; also: nearly all actives have a fitted effect of over 35% in size; also: potency is read from the fitted curve at half-maximal effect)
Summary of the method: as §3

[8] = Quantitative High-Throughput drug screen in 47 multiple myeloma cell lines against the NCATS MIPE library collection: Karpas417_ECACC cell viability assay (AID 1918961); conditions: Karpas417 myeloma viability, CellTiter-Glo ATP luminescence, 48 h; viability (% of DMSO): at 45.8 µM (top of the series) unless noted; also: potency is read from the fitted curve at half-maximal effect
Summary of the method: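 Inhibition of cell viability is measured here. Each line was plated at 500 cells per well, treated with MIPE 4.0 drugs, kept 48 hours at 37C, then assayed for ATP content by CellTiter-Glo luminescence.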

[9] = Quantitative High-Throughput drug screen in 47 multiple myeloma cell lines against the NCATS MIPE library collection: KHM11_PLB cell viability assay (AID 1918962); also: potency is read from the fitted curve at half-maximal effect; nearly all actives have a fitted effect of over 35% in size
Summary of the method: as §3

| Compound | Potency [1] | Potency [2] | Potency [3] | Potency [4] | Potency [5] | Potency [6] | Potency [7] | Potency [8] | Potency [9] |
| --- | --- | --- | --- | --- | --- | --- | --- | --- | --- |
| COc1ccc(CC2=NN3C([C@@H](CCc4ccccc4)[C@@H](C)O)=NC(C)C3C(=O)N2)cc1OC (stereo partly specified) | inactive | inactive | inactive | inactive | inactive | – | – | – | – |
| Cc1cc(SCc2sc(-c3ccc(C(F)(F)F)cc3)nc2C)ccc1OCC(=O)O | inactive | inactive | – | inactive | inactive | inactive | 18.7 µM (active) | – | – |
| Cc1c(CCOc2ccc(C(=O)O)cc2)c2cc(Cl)ccc2n1C(c1ccccc1)c1ccccc1 | inactive | inactive | – | inactive | inactive | inactive | inactive | inactive | – |
| Cc1c(C)c2c(c(C)c1O)CCC(C)(COc1ccc(CC3SC(=O)NC3=O)cc1)O2 (stereo unspecified) | inactive | – | inactive | – | – | – | – | – | – |
| O=C(Nc1nc2ccccc2n1CCN1CCOCC1)c1cccc([N+](=O)[O-])c1 | 4.18 µM (active) | 4.18 µM (active) | – | 7.43 µM (active) | 5.26 µM (active) | 4.18 µM (active) | inactive | 4.69 µM (active) | – |
| Cn1cnc([N+](=O)[O-])c1Sc1ncnc2nc[nH]c12 | inactive | – | – | – | 2.96 µM (active) | 1.18 µM (active) | 14.8 µM (active) | inactive | – |
| Nc1nccc(-c2ccc3noc(-c4ccc(Cl)cc4)c3c2)n1 | inactive | – | – | inactive | – | inactive | – | – | – |
| C[C@]1(c2nc3c(C(N)=O)cccc3[nH]2)CCCN1 | inactive | – | inactive | inactive | inactive | inactive | – | – | – |
| COc1ccc2nc(S(=O)Cc3ncc(C)c(OC)c3C)[nH]c2c1 (stereo unspecified) | 18.7 µM (active) | – | inactive | – | – | – | inactive | – | – |
| NC(=O)C1CCCc2c1[nH]c1ccc(Cl)cc21 (stereo unspecified) | inactive | 14.8 µM (active) | – | 18.7 µM (active) | – | – | inactive | – | 14.8 µM (active) |
| Clc1ccc(Nc2nnc(Cc3ccncc3)c3ccccc23)cc1 | 18.7 µM (active) | inactive | – | 1.66 µM (active) | inactive | – | 20.9 µM (active) | – | – |
| Fc1ccc(Cl)cc1-c1nc(Nc2ccncc2)c2nccnc2n1 | 8.33 µM (active) | 5.26 µM (active) | – | inactive | – | inactive | 13.2 µM (active) | inactive | – |
| N#Cc1ccc(C(c2ccc(C#N)cc2)n2cncn2)cc1 | inactive | – | – | 18.7 µM (active) | – | 6.62 µM (active) | – | – | – |
| CS(=O)(=O)c1ccc(C(=O)Nc2ccc(Cl)c(-c3ccccn3)c2)c(Cl)c1 | inactive | – | inactive | inactive | inactive | inactive | – | – | – |
| Cn1cc(-c2ccc3nnc(C(F)(F)c4ccc5ncccc5c4)n3n2)cn1 | inactive | 13.2 µM (active) | – | inactive | – | – | inactive | – | – |
